The values that follow come from PubChem BioAssay (NCI).

“And” between values parts separate entries of the source, which are not always exact repeats. Equal entries are not always repeated. The panel holds about 79,000 compounds, 15% with a hit somewhere; the sample as a whole holds those more often. Values without a mark were called inactive. The source made the active and inactive calls. No stated cut-off is given here; in the data, active means growth inhibition above about 70%; inactive means the rest.

A short description of experiment [1]: NCI Yeast Anticancer Drug Screen. Data for the rad50 strain (AID 155).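 Further: 0% = growth of vehicle-only cultures of the same strain.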 As to conditions: S. cerevisiae rad50 strain growth inhibition, active compounds read high. A digest of the protocol: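 Vehicle-treated cultures provide the reference for the growth inhibition reported for compound-exposed, repair-deficient yeast.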
Experiment [2] in a line: NCI Yeast Anticancer Drug Screen. Data for the mec2-1 strain (AID 157). Conditions: S. cerevisiae mec2-1 strain, active compounds read high. In short, it runs like this:
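Vehicle-treated cultures served as reference for growth inhibition of compound-exposed mec2-1 yeast.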

A short description of experiment [3]: NCI Yeast Anticancer Drug Screen. Data for the sgs1 mgt1 strain (AID 161).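 Further: 0% = growth of cultures given vehicle only.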 As to conditions: S. cerevisiae sgs1 mgt1 strain, active compounds read high. In short, it runs like this:
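Read-out: growth inhibition vs vehicle controls. Cells: mutant yeast strain deficient in DNA damage repair.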

Experiment [4] is described as follows: NCI Yeast Anticancer Drug Screen. Data for the cln2 rad14 strain (AID 165).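 Further: 0% = growth equal to vehicle treated cultures.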 Conditions: S. cerevisiae cln2 rad14 strain, active compounds read high. In short, it runs like this:
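Each compound was tested on cln2 rad14 yeast. Inhibition of growth was calculated against vehicle-exposed controls.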

Experiment [5] can be described thus: NCI Yeast Anticancer Drug Screen. Data for the bub3 strain (AID 167). Conditions: S. cerevisiae bub3 mutant strain, active compounds read high. A digest of the protocol:
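Mutant yeast screening strain plus compound; vehicle-treated cultures serve as the 0% inhibition reference.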

A short description of experiment [6]: NCI Yeast Anticancer Drug Screen. Data for the mlh1 rad18 strain (AID 175). Conditions: S. cerevisiae mlh1 rad18 strain growth inhibition, active compounds read high. A digest of the protocol:
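Vehicle-treated cultures served as the reference for growth inhibition in a yeast strain carrying DNA damage repair alterations exposed to each compound.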

[7] abbreviates: at 5.0 µM (retest, dose inferred, filed as 0.5).
[8] abbreviates: at 50.0 µM (retest, dose inferred, filed as 5.0).

`Oc1c(Cl)c(Cl)c(Cl)c(Cl)c1Cl`: the growth inhibition in experiment [1] (setting [7]) was 14% and 30%; in experiment [1] (setting [8]), 99% (active) and 100% (active); in experiment [1] (at 50.0 µM), 80.8% (active) and 99% (active); in experiment [2] (setting [7]), 16% and 23%; in experiment [2] (setting [8]) it was 100% (active) and 99% (active); in experiment [2] (at 50.0 µM), 99.8% (active) and 99% (active). The growth inhibition in experiment [3] (setting [7]) is 13% and 39%; in experiment [3] (setting [8]), 98% (active) and 99% (active); in experiment [3] (at 50.0 µM), 97.5% (active) and 99.2% (active); in experiment [4] (setting [7]), 15% and 30%; in experiment [4] (setting [8]) it was 99% (active); in experiment [4] (at 50.0 µM), 99% (active). The growth inhibition in experiment [5] (setting [7]) is 5% and 13%; in experiment [5] (setting [8]) it was 99% (active); in experiment [5] (at 50.0 µM) it was 99.4% (active) and 99% (active); in experiment [6] (setting [7]), 21% and 40%; in experiment [6] (setting [8]), 99% (active); in experiment [6] (at 50.0 µM), 90% (active) and 99% (active).
In the case of `O=S(=O)([O-])[O-].[OH3+].[OH3+].[OH3+].[Ru+2].c1ccccc1`, the growth inhibition in experiment [1] (setting [7]) is -39%; in experiment [1] (setting [8]), -9%; in experiment [1] (at 50.0 µM), 88.8% (active); in experiment [2] (setting [7]) it was -1%; in experiment [2] (setting [8]), -2%; in experiment [2] (at 50.0 µM), 92.2% (active). Moreover, the growth inhibition in experiment [3] (setting [7]) was -15%; in experiment [3] (setting [8]) it was 20%; in experiment [3] (at 50.0 µM), 90.5% (active); in experiment [4] (setting [7]), -9%; in experiment [4] (setting [8]), 15%; in experiment [4] (at 50.0 µM) it was 89.6% (active). The growth inhibition in experiment [5] (setting [7]) is -11%; in experiment [5] (setting [8]) it was 42%; in experiment [5] (at 50.0 µM) it was 90.7% (active); in experiment [6] (setting [7]), -38%; in experiment [6] (setting [8]) it was 30%; in experiment [6] (at 50.0 µM), 87.5% (active).
For the molecule `CC(Cl)CNC(C)C` (configuration not stated), the growth inhibition was -156% in experiment [1] (setting [7]); -171% in experiment [1] (setting [8]); 4.95% in experiment [1] (at 50.0 µM); -50% in experiment [2] (setting [7]); -57% in experiment [2] (setting [8]); -9.4% in experiment [2] (at 50.0 µM). For the same molecule, the growth inhibition in experiment [3] (setting [7]) was -64%; in experiment [3] (setting [8]), -67%; in experiment [3] (at 50.0 µM), 3.25%; in experiment [4] (setting [7]), -54%; in experiment [4] (setting [8]), -67%; in experiment [4] (at 50.0 µM), 24.5%. Moreover, the growth inhibition is -67% in experiment [5] (setting [7]); -80% in experiment [5] (setting [8]); -7.95% in experiment [5] (at 50.0 µM); -137% in experiment [6] (setting [7]); -120% in experiment [6] (setting [8]); 6.1% in experiment [6] (at 50.0 µM).
`O=S(=O)(O)O.[Pt].c1ccc([PH+](c2ccccc2)c2ccccc2)cc1.c1ccc([PH+](c2ccccc2)c2ccccc2)cc1.c1ccc([PH+](c2ccccc2)c2ccccc2)cc1`: the growth inhibition in experiment [1] (setting [7]) was 23%; in experiment [1] (setting [8]) it was 95% (active); in experiment [1] (at 50.0 µM), 93.8% (active); in experiment [2] (setting [7]), 13%; in experiment [2] (setting [8]), 94% (active); in experiment [2] (at 50.0 µM) it was 98.1% (active). Besides, the growth inhibition in experiment [3] (setting [7]) was 9%; in experiment [3] (setting [8]), 94% (active); in experiment [3] (at 50.0 µM), 94.3% (active); in experiment [4] (setting [7]), 8%; in experiment [4] (setting [8]), 97% (active); in experiment [4] (at 50.0 µM), 97.8% (active). The growth inhibition in experiment [5] (setting [7]) was -7%; in experiment [5] (setting [8]) it was 92% (active); in experiment [5] (at 50.0 µM) it was 96.7% (active); in experiment [6] (setting [7]), 39%; in experiment [6] (setting [8]) it was 95% (active); in experiment [6] (at 50.0 µM), 95.2% (active).
